Source: PubChem BioAssay

Assay: viability loss with induced miR-34 in A549 – imaging, A549 dox-inducible miR-34, nuclei and caspase counts, primary screen (AID 1347080); note: test concentration not given here
Settings: A549 miR-34 inducible, Hoechst nuclei count, 48 h; measured here: total cells with miR-34 induction; stronger effect = lower value

Row | Structure (SMILES) | cell count
1 | CC#CCC(C)[C@H](O)/C=C/[C@@H]1[C@H]2C/C(=C\CCCC(=O)O)C[C@H]2C[C@H]1O (stereo partly specified) | 5570
2 | CCCCCCCCCCCCCCCCOC[C@H](COP(=O)([O-])OCC[N+](C)(C)C)OC | 5780
3 | CC(C)CCOc1ccc(N)cc1 | 3780
4 | O=C(O)CCC/C=C\C[C@@H]1[C@@H](/C=C/[C@H](O)COc2cccc(C(F)(F)F)c2)[C@H](O)C[C@@H]1O | 6230
5 | CN(C)C(=O)CCSC(SCCC(=O)O)c1cccc(/C=C/c2ccc3ccc(Cl)cc3n2)c1 (stereo unspecified) | 5360
6 | COc1ccc2c(c1)c(CC(=O)NCCc1ccccc1)c(C)n2C(=O)c1ccc(Cl)cc1 | 6040
7 | CC/C=C\C/C=C\C/C=C\C/C=C\CCCCCCC(=O)OCC | 5560
8 | CCNC(=O)CCC/C=C\C[C@@H]1[C@@H](CC[C@@H](O)CCc2ccccc2)[C@H](O)C[C@@H]1O | 5780
9 | CCCCCCC(Sc1nc(Cl)cc(NCc2ccc(-c3ccccc3)cc2)n1)C(=O)O (stereo unspecified) | 6140
10 | CCCCC/C=C\C=C\CCCCCCCCC(=O)O | 5840
11 | C=C1C[C@H](O)[C@H](C/C=C\CCCC(=O)O)[C@H]1/C=C/[C@@H](O)CCCCC | 5940
12 | CCCCCC(=O)OC[C@H](CO)OC(=O)CCCCC | 5390
13 | C=C1O[C@@](CO)(n2cnc3c(N)ncnc32)[C@H](O)[C@@H]1O | 4870
14 | COc1ccc(/C=C/c2cc(O)cc(O)c2)cc1O | 5710
15 | CCCCCC(=O)CC[C@H]1C=CC(=O)[C@@H]1C/C=C\CCCC(=O)O | 5230
16 | CCCCC[C@@](C)(O)/C=C/[C@H]1[C@H](O)CC(=O)[C@@H]1C/C=C\CCCC(=O)O | 5770
